The list is not random: actives were taken first. Their share in the collection is about 6%.
D1 antag: antagonists of human D1 dopamine receptor; HEK293 TREx D1 cells, calcium flux, dopamine EC80; hits give low values; AID 504652; P21728; 360,000 tested, 3.2% active; activity change, negative = inhibition, % at 10 µM; in the data active means activity change below about -30%
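HEK293 T-REx cells expressing inducible, force-coupled D1 receptor; no-wash Ca dye, 30–90 min RT. Cmpd → 180 s read at 1 Hz → EC80 DA → 180 s read.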
D3 antag: antagonists of human D3 dopamine receptor. P35462. D3R cells, DiscoveRx beta-arrestin luminescence, antagonist mode; hits give low values. max response, negative = inhibition, %. 360,000 tested, 2.5% active. AID 652054; in the data active means max response below about -50%; inconclusive means no clear call, values can overlap the other calls
Target sequence (P35462 whole entry, looked up): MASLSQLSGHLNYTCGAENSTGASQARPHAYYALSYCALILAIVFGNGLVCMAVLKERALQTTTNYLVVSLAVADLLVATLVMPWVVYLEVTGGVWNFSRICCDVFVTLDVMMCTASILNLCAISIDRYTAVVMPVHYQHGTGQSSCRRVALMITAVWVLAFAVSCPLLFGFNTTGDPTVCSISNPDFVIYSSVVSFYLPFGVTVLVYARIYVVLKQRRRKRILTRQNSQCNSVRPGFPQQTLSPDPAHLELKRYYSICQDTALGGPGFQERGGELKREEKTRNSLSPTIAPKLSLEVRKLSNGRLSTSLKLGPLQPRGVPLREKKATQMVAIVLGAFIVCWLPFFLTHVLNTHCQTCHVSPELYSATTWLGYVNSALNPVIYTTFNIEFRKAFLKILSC
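Cells expressing the human receptor were seeded at 1500 cells/well, incubated overnight at 37 degrees C in 5% CO2, then exposed to library compounds with dopamine controls for 90 minutes at 37 degrees C before luminescent detection.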
D1 PAM: human D1 dopamine receptor positive modulation; HEK293 TREx D1 cells, calcium flux, dopamine EC20 potentiation; potentiation, % at 10 µM; 360,000 tested, 0.036% active; in the data active means potentiation above about 30%
D3 ag: D3 dopamine receptor (human) agonism; D3R DiscoveRx beta-arrestin cells, luminescence, 90 min; max activation, %; 410,000 tested, 0.58% active; in the data active means max activation above about 30%
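Agonist-mode cell screen: cells plated at 1500/well and incubated overnight at 37 °C, then exposed to library compounds for 90 min at 37 °C. Detection reagent was added for 30–60 min at room temperature, and luminescence was read.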
D1 agonist: human D1 receptor agonism. activation, % at 2 µM. 360,000 tested, 1% active. HEK293 T-REx D1 cells, calcium flux, agonist mode. P21728; in the data active means activation above about 30%
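Inducible HEK293 T-REx D1 cells, force-coupled to calcium signalling, were plated at 4000 cells/well with tetracycline and held overnight at 30 C. After no-wash calcium dye loading, compound-evoked calcium rise over 180 s flagged agonists.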
Each line names hits and unclear results; the compound was inactive in the other large screens; ! = repeats disagree.

Cc1cc2c(s1)c1cnn(Cc3ccc(C(F)(F)F)cc3)c(=O)c1n2C	none (no result: D3 antag, D3 ag)
CCC(C)N(C(=O)COc1ccc(-c2nnco2)cc1)C1CCS(=O)(=O)C1 (stereo not drawn)	D1 antag -54
COc1ccc(CNC(=O)C2CCN(C(=O)c3cccc(Cl)c3)CC2)cc1	D1 antag -35
Cc1sc2nc(-c3cccnc3)[nH]c(=O)c2c1-c1ccccc1	D1 antag -49
O=C(O)c1ccccc1[O-].O=C(O)c1ccccc1[O-].[Zn+2]	none (no result: D1 antag, D3 antag, D1 PAM, D1 agonist)
COc1ccc(-n2c(=O)c3c(c4cc(OC)ccc4n3C)n(Cc3c(F)cccc3Cl)c2=O)cc1	none (no result: D3 antag)
Cc1cccc(NC(=S)NNC(=O)c2cccc([N+](=O)[O-])c2)c1	none
Cn1c(NCCCCO)nc2c1c(=O)n(Cc1ccc(Cl)cc1)c(=O)n2C	D1 antag -33 (no result: D3 antag)
Cc1ccc(Cn2c(CNS(=O)(=O)c3cccc([N+](=O)[O-])c3)nc3cccnc32)cc1	none (no result: D3 antag)
CCOC(=O)COc1ccc(C)cc1C(=O)c1ccn2nc(-c3ccc(F)cc3)cc2n1	none (no result: D3 antag)
Nc1nonc1C(=O)NC(c1ccccc1)c1ccccc1	D1 antag -36.1
Cc1ccc2oc(C(=O)Nc3nc(-c4ccc(F)cc4)ns3)c(C)c2c1	none (no result: D3 antag)
CCOc1ccccc1NC(=O)NCc1noc2ccc(C)cc12	none (no result: D3 antag)
O=S(=O)(Nc1cc(Br)cc2cccnc12)c1cccc2ccccc12	none (no result: D3 antag, D3 ag)
N#CN1CCC(NC(=O)c2cccc(C(F)(F)F)c2)CC1	none (no result: D3 antag, D3 ag)
O=[N+]([O-])c1ccc(NC(=S)NCc2ccncc2)cc1	D1 antag -41, D1 agonist 32
CCCCNC(=O)CCc1c(C)nc2cc(-c3ccccc3)nn2c1C	none (no result: D3 antag)
O=C(Cc1ccc(NC(=O)N2CCCCc3ccccc32)cc1)NCc1ccccc1Br	none (no result: D3 antag)
Cc1cccc(C(=O)N2CCc3cc(-c4csc(NC(=O)CN5CCCC5)n4)ccc32)c1	D1 antag -31
O=C(Nc1cccc(Cl)c1Cl)c1cc(S(=O)(=O)NCc2ccc3c(c2)OCO3)ccc1F	none (no result: D3 antag)
CC1(C)c2ccccc2N2CC(=O)N[C@@]21/C=C/C=C/c1ccccc1	none
Cc1nnc(SCC(=O)Nc2ccccc2NC(=O)CSc2nnc(C)s2)s1	D1 antag -33
COc1ccc2c(c1)C(C)=CC(C)(C)N2S(=O)(=O)c1ccc(Br)cc1	D1 antag -30, D3 antag inconclusive
COc1ccc(CCNC(=O)c2cnc3sc(N4CCC(C)CC4)nn3c2=O)cc1OC	none (no result: D3 antag)
Cc1cc(C)c(S(=O)(=O)c2ccc(C(C)(C)C)cc2)c(Cl)n1	D1 agonist 34
O=c1/c(=C/c2ccc(O)c([N+](=O)[O-])c2)sc2nc3ccccc3n12	none
COc1cc(NC(=O)C2CCN(c3nnc(C)c4c(C)n(-c5ccccc5)nc34)CC2)cc(OC)c1	D1 antag -40 (no result: D3 antag)
COc1cccc(N2CCN(S(=O)(=O)c3ccc4c(c3)NC(=O)CS4)CC2)c1	D1 antag -32.1
CCCCOc1ccc(C(=O)NCc2cn3cccc(C)c3n2)cc1	none (no result: D3 antag)
CC(C)(C)OC(=O)N1CCC(c2c(C(=O)NCCN3CCC(Cc4ccccc4)CC3)cnn2-c2ccc(F)cc2)CC1	D1 agonist 40 (no result: D3 antag)
C=CCOC(=O)c1cn(CC)c2nc(C)ccc2c1=O	none
Cc1cc(C(F)(F)F)nn1-c1nc(-c2ccccc2)cc(C(F)(F)F)n1	none (no result: D3 antag)
c1ccc2[nH]ccc2c1	D3 ag 50 (no result: D1 antag, D3 antag, D1 PAM, D1 agonist)
O=C(Nc1nc2n(n1)C(c1ccccc1)C=C(c1ccc(Cl)cc1)N2)c1ccco1 (stereo not drawn)	D1 agonist 47 (no result: D3 antag)
CC(=O)c1ccc(NC(=O)N2CCN(c3cccc(Cl)c3)CC2)cc1	D1 antag -50.8
Cc1cc(OC(=O)c2ccccc2Cl)cc(=O)n1C	D3 ag 35
CCOC(=O)c1c(NC(=O)COC(=O)C2CCC2)sc(C(=O)N(C)C)c1C	D1 antag -46
O=C(O)c1ccccc1NC(=S)NC(=O)c1sc2ccccc2c1Cl	none
CC(C)(C)NC(=O)CN1CCC(O)(c2ccccc2)CC1	D3 antag active
O=C(c1nc2ccccn2c1CNCCCn1ncc2ccccc21)N1CCOCC1	D1 antag -42
Cc1ccccc1NC(=O)c1nnn(-c2ccc3c(c2)OCCO3)c1N	D1 antag -47.5
CN(CC(=O)Nc1cc(S(=O)(=O)N2CCCC2)ccc1Cl)Cc1ccc2c(c1)OCO2	D1 antag -37
CCN(CC)CCNC(=O)C1CCC(=O)N(c2ccc(OC)cc2)C1c1ccc(F)cc1 (stereo not drawn)	D3 antag -67
COc1ccc(CN2CCN(C(=O)c3ccco3)CC2)cc1OC	D3 ag 45
CSc1sc(-c2nnc(SCC(=O)Nc3ccccc3)n2C)c2c1C=CCC2	D1 antag -36
O=C(O)c1ccc2c(c1)C(=O)N(Cc1ccccc1)C2=O	D3 antag -51
Cn1c(/C=C(\C#N)C(N)=S)ccc1-c1ccc(Br)cc1	D1 antag -37
Cc1ccc(Nc2nnc(-c3ccc(C)c(S(=O)(=O)N4CCN(C)CC4)c3)c3ccccc23)c(C)c1	D1 antag -57 (no result: D3 antag)
COc1cc(OC)c(NC(=O)CSC2=Nc3ccccc3N=C(c3ccc(F)cc3)C2)cc1Cl	none (no result: D3 antag)
CC(C)[C@H](NC(=O)OCc1ccccc1)C(=O)OCC(=O)NCCc1ccccc1	none
Cc1nc(-c2cccc(NC(=O)Nc3ccc([N+](=O)[O-])cc3)c2)no1	D1 antag -45 (no result: D3 antag)
COc1ccccc1-c1cc2c(c3c1ccn3C)C1CCC2C1 (stereo not drawn)	none (no result: D1 antag, D1 PAM, D1 agonist)
COc1cccc(CNC(=O)Cn2c(=O)n3nc(-c4cccc(C)c4)nc3c3ccccc32)c1	none (no result: D1 antag, D3 antag)
CCCCCSc1nnc2c(n1)[nH]c1c(C)cccc12	D1 antag -30 (no result: D3 antag)
Cc1cc(N2CCOCC2)nc2ccc(NC(=O)CCC(=O)N3CCN(c4ccccc4F)CC3)cc12	D1 antag -43
N=c1c(C(=O)NCc2ccco2)cc2c(=O)n3ccccc3nc2n1Cc1ccccc1	D3 antag -51
O=C(Nc1cccc(Cl)c1)c1cnc2sc(N3CCCC3)nn2c1=O	none (no result: D3 antag)
COc1ccc(C2Nc3ccccc3C(=O)N2Cc2ccccc2)cc1 (stereo not drawn)	D1 antag -39, D3 antag inconclusive
COc1ccc(C(=O)N(Cc2sccc2C)C2CCS(=O)(=O)C2)cc1Cl (stereo not drawn)	none (no result: D3 antag)
CCOC(=O)c1cccc(NC(=O)CCC(=O)N2CC(C)Oc3ccc(C)cc32)c1 (stereo not drawn)	none (no result: D3 antag)

Assay outcomes (PubChem)
